For one experiment, the target named is Albumin (Bos taurus) (UniProt P02769). The experiment can be described thus: compounds binding labelled BSA control protein – biochemical, small-molecule microarray, Alexa647 label, 635/667 nm fluorescence, artefact control for SMM control protein annotation, profiling panel (AID 1118).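 Also: score merges 667 nm emission intensity and signal-to-noise per printed compound spot.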 The conditions noted are these: BSA-A647 binding, fluorescence 635 nm, higher = more signal.
Chain of Albumin (Bos taurus) (P02769 whole entry, looked up): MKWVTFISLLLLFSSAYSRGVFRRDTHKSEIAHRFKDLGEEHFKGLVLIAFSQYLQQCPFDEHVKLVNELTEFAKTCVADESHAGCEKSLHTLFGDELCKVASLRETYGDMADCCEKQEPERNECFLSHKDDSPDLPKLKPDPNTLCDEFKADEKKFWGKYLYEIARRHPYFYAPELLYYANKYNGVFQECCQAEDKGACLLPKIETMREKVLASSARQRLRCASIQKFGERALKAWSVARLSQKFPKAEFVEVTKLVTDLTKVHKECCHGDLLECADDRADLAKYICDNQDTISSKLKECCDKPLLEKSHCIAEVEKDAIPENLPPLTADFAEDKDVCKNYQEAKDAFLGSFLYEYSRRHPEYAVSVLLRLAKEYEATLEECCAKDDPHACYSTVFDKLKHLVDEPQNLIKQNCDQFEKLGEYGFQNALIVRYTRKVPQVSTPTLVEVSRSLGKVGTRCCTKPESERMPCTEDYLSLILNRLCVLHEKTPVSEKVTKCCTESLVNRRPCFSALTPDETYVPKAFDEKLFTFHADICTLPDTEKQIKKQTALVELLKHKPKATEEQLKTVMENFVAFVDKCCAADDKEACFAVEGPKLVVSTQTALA

A short description of experiment [1]: probe aXIP binding to arrayed compounds – biochemical, NeuroSMM set, 635/667 nm fluorescence, primary screen (AID 1119).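 Also: probe is the protein aXip251-270 applied at 1 µg/mL to compound-printed slides; binding of probe to printed compounds measured as 667 nm fluorescence plus signal to noise.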 Particulars: small-molecule microarray, higher = more signal, called active from +8 up or from −8 down.
Experiment [2] can be described thus: probe aNOTCH3 binding on compound microarray – biochemical, small-molecule microarray, 635/667 nm fluorescence, primary screen (AID 1120).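 Also: probe is a biotin-tagged antibody raised against NOTCH3 rather than NOTCH3 protein; score merges spot fluorescence near 667 nm with spot signal to noise.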 The conditions noted are these: higher = more signal.
Experiment [3] can be described thus: probe aNOTCH2 binding on compound microarray – biochemical, small-molecule microarray, 635/667 nm fluorescence, primary screen (AID 1121).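 Also: score merges feature fluorescence read at 667 nm with its signal to noise.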 The conditions noted are these: higher = more signal.
Experiment [4] addresses Carbonic anhydrase 2 (Homo sapiens) (UniProt P00918). The experiment can be described thus: compounds binding carbonic anhydrase 2 – biochemical, small-molecule microarray, Alexa647-labelled CAII, profiling panel (AID 1122). Particulars: CAII-A647 binding fluorescence, higher = more signal.
Experiment [5] in a line: COS7 lysate on small-molecule microarray, probe aHis, 635 nm (AID 1123).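 Also: z-score combines 667nm fluorescence intensity with signal-to-noise per printed compound spot.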 Particulars: COS7 cell lysate, fluorescence, higher = more signal.
Experiment [6] can be described thus: probe aLAP1 signal on lysate-treated microarray – cell lysate, small-molecule microarray, COS7 lysate, primary screen (AID 1124).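 Also: lysate comes from COS7 cells expressing LAP1 and is applied at 0.3 µg/mL; score merges spot fluorescence near 667 nm with signal-to-noise over triplicate slides.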 The conditions noted are these: probe aLAP1, fluorescence, higher = more signal.
The next experiment deals with Sam68 (KHDRBS1). Nature of the experiment: compounds binding KHDRBS1 protein – biochemical, small-molecule microarray, 635 nm fluorescence, primary screen (AID 1125).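 Also: score merges 667 nm channel intensity with signal to noise over triplicate slides.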 The conditions noted are these: higher = more signal.
In experiment [7] the test system is Chordin-like protein 2 (CHRDL2). The experiment can be described thus: compounds binding chordin-like 2 – biochemical, small-molecule microarray, 635 nm fluorescence, primary screen (AID 1126).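 Also: printed compound slides probed with Chrdl2 protein at 4 µg/mL for 1 h at 4 C; score merges 667 nm emission intensity with signal to noise over three replicate slides.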 The conditions noted are these: fluorescence 635 nm, higher = more signal.
Experiment [8] has as its target Concanavalin-A (Canavalia ensiformis) (UniProt P02866). The experiment can be described thus: compounds binding concanavalin A lectin – biochemical, small-molecule microarray, Alexa647 label, 635 nm, artefact control for SMM control protein annotation, primary screen (AID 1127).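 Also: z combines 667 nm emission intensity with signal-to-noise across three replicate slides.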 Particulars: ConA-A647 binding fluorescence, higher = more signal.
Experiment [9] is described as follows: compounds binding Alexa647 anti-His antibody – biochemical, small-molecule microarray, 635 nm fluorescence, artefact control for SMM control protein annotation, primary screen (AID 1128).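 Also: score merges feature fluorescence with signal-to-noise for each printed compound spot.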 The conditions noted are these: higher = more signal.
In experiment [10] the test system is Human papillomavirus type 1a E7 protein (residues 1-88). The experiment can be described thus: HPV1a E7 small-molecule binders, primary screen, biochemical, small-molecule microarray, residues 1-88, 635 nm (AID 1129). The conditions noted are these: small-molecule microarray binding, fluorescence 635 nm; higher = more signal.
For experiment [11], the target named is Focal adhesion kinase 1 (Homo sapiens) (UniProt Q05397). The experiment can be described thus: PTK2 protein binding on printed compound slides – biochemical, small-molecule microarray, 635/667 nm fluorescence, BSA, DTT, primary screen (AID 1130).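 Also: composite of spot emission at 667 nm and signal to noise over triplicate slides.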 Particulars: 635 nm fluorescence, higher = more signal.
Chain of Focal adhesion kinase 1 (Homo sapiens) (Q05397 whole entry, looked up): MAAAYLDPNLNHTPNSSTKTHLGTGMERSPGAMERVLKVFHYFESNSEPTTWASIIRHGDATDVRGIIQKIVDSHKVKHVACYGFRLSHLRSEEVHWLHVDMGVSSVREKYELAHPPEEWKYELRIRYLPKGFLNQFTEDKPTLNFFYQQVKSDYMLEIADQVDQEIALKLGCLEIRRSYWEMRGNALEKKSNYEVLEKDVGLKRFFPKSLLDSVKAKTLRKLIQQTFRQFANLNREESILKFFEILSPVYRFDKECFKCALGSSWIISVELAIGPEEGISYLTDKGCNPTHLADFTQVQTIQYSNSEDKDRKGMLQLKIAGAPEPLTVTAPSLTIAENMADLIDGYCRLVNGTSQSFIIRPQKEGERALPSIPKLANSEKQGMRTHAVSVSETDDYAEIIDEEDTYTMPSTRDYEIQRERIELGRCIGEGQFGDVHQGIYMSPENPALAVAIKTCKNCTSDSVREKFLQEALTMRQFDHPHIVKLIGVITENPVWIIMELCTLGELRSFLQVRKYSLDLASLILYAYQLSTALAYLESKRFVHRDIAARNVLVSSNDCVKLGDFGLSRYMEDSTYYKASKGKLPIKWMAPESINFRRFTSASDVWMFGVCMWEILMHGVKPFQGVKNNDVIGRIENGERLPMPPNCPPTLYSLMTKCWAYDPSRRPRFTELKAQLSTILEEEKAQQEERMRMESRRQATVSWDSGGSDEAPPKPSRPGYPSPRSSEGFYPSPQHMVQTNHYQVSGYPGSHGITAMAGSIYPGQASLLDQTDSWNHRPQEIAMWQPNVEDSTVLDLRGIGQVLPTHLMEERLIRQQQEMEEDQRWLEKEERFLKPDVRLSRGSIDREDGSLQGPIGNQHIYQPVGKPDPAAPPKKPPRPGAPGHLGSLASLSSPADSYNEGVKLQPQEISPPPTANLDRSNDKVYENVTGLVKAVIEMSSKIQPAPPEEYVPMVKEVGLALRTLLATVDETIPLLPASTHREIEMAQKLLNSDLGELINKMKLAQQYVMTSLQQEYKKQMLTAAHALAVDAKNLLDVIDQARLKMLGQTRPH
Experiment [12] deals with Fibrinogen (Alexa647-labelled). The experiment can be described thus: Alexa647-fibrinogen binding to printed small molecules – biochemical, small-molecule microarray, 635/667 nm fluorescence, artefact control for SMM control-protein annotation, profiling panel (AID 1131).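 Also: z-score merges 667 nm fluorescence with per-spot signal-to-noise over triplicate slides.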 The conditions noted are these: fibrinogen-A647 binding fluorescence, higher = more signal.
Experiment [13] addresses Follistatin (Homo sapiens) (UniProt P19883). The experiment can be described thus: FST protein binding to printed compounds – biochemical, small-molecule microarray, 635/667 nm fluorescence, primary screen (AID 1132). Particulars: 635 nm fluorescence, higher = more signal.
Experiment [14] addresses Fibroblast growth factor 2 (Homo sapiens) (UniProt P09038). Nature of the experiment: basic fibroblast growth factor binding to printed compounds – biochemical, small-molecule microarray, 635/667 nm fluorescence, primary screen (AID 1133). The conditions noted are these: FGF2, fluorescence 635/667, higher = more signal.
A short description of experiment [15]: JC-1 mitochondrial potential readout, lung cancer cells – cell-based, A549, JC-1 fluorescence, basal, 24 h, 100 nL, profiling panel (AID 1138).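 Also: A549 lung adenocarcinoma cells under basal conditions with no added stimulus; test concentration not given here.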 The conditions noted are these: higher = more signal.
A further experiment concerns Lefty1. The experiment can be described thus: Lefty1 protein binding to printed compounds – biochemical, small-molecule microarray, 635/667 nm fluorescence, primary screen (AID 1139). Particulars: fluorescence 635/667, higher = more signal.
The subject of experiment [16] is wheat germ agglutinin (Triticum aestivum), Alexa647-labelled. Nature of the experiment: Alexa647-WGA lectin binding to printed small molecules – biochemical, small-molecule microarray, 635/667 nm fluorescence, artefact control for SMM control-protein annotation, profiling panel (AID 1140).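 Also: score merges 667 nm feature emission with signal to noise over triplicate slides.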 Particulars: WGA-A647 binding, 635 nm fluorescence, higher = more signal.
The target of experiment [17] is Luciferin 4-monooxygenase (Photinus pyralis) (UniProt P08659). The experiment can be described thus: inhibition of purified Photinus pyralis luciferase – biochemical, luminescence, purified enzyme, 2006 set, primary screen (AID 1141).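 Also: cell-free assay with purified firefly luciferase at 100 ng per well in PBS; test concentration not given here.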 The conditions noted are these: purified firefly luciferase, SteadyGlo luminescence, 30 min; higher = more signal, called active from +8 up or from −8 down.
Chain of Luciferin 4-monooxygenase (Photinus pyralis) (P08659 whole entry, looked up): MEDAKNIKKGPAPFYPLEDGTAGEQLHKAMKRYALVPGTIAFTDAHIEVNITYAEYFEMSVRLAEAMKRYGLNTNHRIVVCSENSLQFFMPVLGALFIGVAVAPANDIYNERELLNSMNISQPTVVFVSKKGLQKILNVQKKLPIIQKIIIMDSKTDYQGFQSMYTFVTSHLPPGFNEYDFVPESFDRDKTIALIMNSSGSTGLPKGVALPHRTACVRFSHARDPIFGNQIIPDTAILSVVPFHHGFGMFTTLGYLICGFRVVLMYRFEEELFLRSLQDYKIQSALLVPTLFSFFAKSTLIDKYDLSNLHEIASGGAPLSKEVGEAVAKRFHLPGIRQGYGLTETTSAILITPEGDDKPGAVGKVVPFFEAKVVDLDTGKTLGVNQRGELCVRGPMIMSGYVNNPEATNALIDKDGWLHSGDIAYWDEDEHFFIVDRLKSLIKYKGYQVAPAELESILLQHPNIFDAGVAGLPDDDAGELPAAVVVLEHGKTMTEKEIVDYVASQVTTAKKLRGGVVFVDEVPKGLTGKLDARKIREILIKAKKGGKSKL

Activity calls are given as the source filed them.

Chain of Follistatin (Homo sapiens) (P19883 whole entry, looked up): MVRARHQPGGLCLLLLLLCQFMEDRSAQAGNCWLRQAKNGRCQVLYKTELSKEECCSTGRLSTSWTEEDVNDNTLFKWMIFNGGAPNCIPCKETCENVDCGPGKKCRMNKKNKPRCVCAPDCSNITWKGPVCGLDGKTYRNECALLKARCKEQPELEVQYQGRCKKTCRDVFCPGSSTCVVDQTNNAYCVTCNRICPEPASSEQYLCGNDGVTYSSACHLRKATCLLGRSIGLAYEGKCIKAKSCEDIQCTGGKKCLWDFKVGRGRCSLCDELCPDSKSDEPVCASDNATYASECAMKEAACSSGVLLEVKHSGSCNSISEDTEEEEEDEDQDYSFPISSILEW
Chain of Fibroblast growth factor 2 (Homo sapiens) (P09038 whole entry, looked up): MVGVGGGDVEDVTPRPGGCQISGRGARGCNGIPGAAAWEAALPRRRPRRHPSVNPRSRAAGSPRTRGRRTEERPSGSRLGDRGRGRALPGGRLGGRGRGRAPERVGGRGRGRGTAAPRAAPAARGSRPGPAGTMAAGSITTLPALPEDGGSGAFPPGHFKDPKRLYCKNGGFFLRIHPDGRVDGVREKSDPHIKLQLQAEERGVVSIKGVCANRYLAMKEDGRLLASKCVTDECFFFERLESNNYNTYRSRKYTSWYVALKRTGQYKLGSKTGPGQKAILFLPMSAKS
Chain of Concanavalin-A (Canavalia ensiformis) (P02866 whole entry, looked up): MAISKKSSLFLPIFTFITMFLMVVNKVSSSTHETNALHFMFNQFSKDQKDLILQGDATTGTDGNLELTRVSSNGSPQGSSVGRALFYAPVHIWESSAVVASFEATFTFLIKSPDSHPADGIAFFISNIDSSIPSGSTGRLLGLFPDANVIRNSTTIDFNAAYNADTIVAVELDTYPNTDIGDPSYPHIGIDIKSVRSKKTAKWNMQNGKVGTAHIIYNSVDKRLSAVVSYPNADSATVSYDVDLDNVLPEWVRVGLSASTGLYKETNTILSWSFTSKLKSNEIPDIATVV

Regarding `COc1cc2c(cc1OC)CN(C(=O)[C@@H]1[C@H]3C(=O)O[C@H](c4ccccc4)[C@H](c4ccccc4)N3[C@H](c3ccc(O)cc3)[C@@]13C(=O)Nc1ccc(C#CCCO)cc13)CC2`, the composite z-score with Albumin (Bos taurus) is 0.571; in experiment [2] it was -0.0699; in [3], -0.113; in [4], 0.606; in experiment [5], 1.08; in experiment [6], 0.78. The composite z-score in the experiment with Sam68 (KHDRBS1) came to 1.13; in [7], 0.481; in [8], 0.754; in experiment [9] it was 0.388; in experiment [10], 0.989; in experiment [11], 0.584. For the same compound, the composite z-score in [12] is 0.876; in experiment [13], 1.11; in [14], 1.24; with Lefty1 it was 0.945; in [16] it was 0.7. In addition, the composite Z-score in experiment [1] is 0.37 (inactive). Also, the z-score is -1.2 in [15] and 0.372 (inactive) in experiment [17].
Regarding `CCOC(=O)C[C@H]1[C@H](OC(=O)c2ccc(-c3ccccc3)cc2)[C@@H](NC(=O)CC(C)C)c2cc(OCCCO)ccc2N1C(=O)c1ccccc1`, the composite z-score was 0.506 in the experiment with Albumin (Bos taurus); -0.0057 in experiment [2]; -0.124 in experiment [3]; 0.108 in experiment [4]; 0.806 in experiment [5]; -0.2 in experiment [6]. Further, the composite z-score turned out to be 1.03 with Sam68 (KHDRBS1); 0.0549 in [7]; 0.27 in experiment [8]; 0.281 in experiment [9]; 0.453 in experiment [10]; 0.513 in [11]. For the same compound, the composite z-score in [12] was 0.252; in experiment [13], 0.249; in experiment [14], 0.376; in the experiment with Lefty1, 0.369; in experiment [16] it was 0.0794. Moreover, the composite Z-score in experiment [1] is -0.221 (inactive). The z-score in [15] was 1.23; in [17], -0.228 (inactive).
Consider `COCC(=C=CC[C@@H](O)c1ccc(OCCO)cc1)CCO`, for which the composite z-score with Albumin (Bos taurus) is -0.201; in experiment [2] it was -0.17; in [3] it was -0.0859; in experiment [4], 0.838; in experiment [5], 1.25; in experiment [6], 0.83. The composite z-score in the experiment on Sam68 (KHDRBS1) is 0.847; in experiment [7], 0.136; in experiment [8], -0.139; in experiment [9], 0.656; in experiment [10], 0.529; in [11], 0.17. The composite z-score is -0.97 in [12]; 1.08 in experiment [13]; 0.517 in [14]; 0.993 in the experiment with Lefty1; 1.27 in experiment [16]. Besides, in experiment [1], the composite Z-score is 1.21 (inactive). Moreover, the z-score in experiment [15] was 0.721; in experiment [17], -0.776 (inactive).
For `CCCCCCCCCCC(O)C1C=CC2C(=O)N(c3ccccc3)C(=O)C2N1Nc1ccccc1F` (stereo not given), the composite z-score in the experiment with Albumin (Bos taurus) is 0.524; in [2] it was -0.0242; in [3], -0.171; in experiment [4] it was 0.208; in experiment [5] it was 1.5; in experiment [6], 0.344. Moreover, the composite z-score is 0.233 in the experiment on Sam68 (KHDRBS1); -1.13 in experiment [7]; 0.17 in [8]; 0.0112 in [9]; 0.399 in experiment [10]; 0.674 in [11]. For the same compound, the composite z-score is 0.415 in [12]; -0.348 in [13]; -0.591 in experiment [14]; -0.833 in the experiment on Lefty1; 0.472 in experiment [16]. For the same compound, in experiment [1], the composite Z-score was -0.105 (inactive). For the same compound, the z-score in experiment [15] is -0.127; in experiment [17] it was 0.422 (inactive).
With `CCCCNC(=O)c1ccc(C#C[Si](C(C)C)(C(C)C)C(C)C)c(OC(C)=O)c1`, the composite z-score in the experiment with Albumin (Bos taurus) was -0.154; in [2] it was 0.089; in [3] it was -0.117; in [4], 0.925; in [5] it was 0.1; in experiment [6], -0.18. Further, the composite z-score in the experiment on Sam68 (KHDRBS1) amounted to 0.823; in experiment [7], 1.33; in experiment [8] it was 0.94; in experiment [9] it was 0.823; in experiment [10], 1.13; in experiment [11], 0.124. For the same compound, the composite z-score was 0.598 in [12]; 1.15 in experiment [13]; 0.883 in experiment [14]; 1.01 in the experiment with Lefty1; 1.08 in experiment [16]. Further, the composite Z-score in experiment [1] is 0.168 (inactive). Also, the figures for the z-score in experiment [15] and in experiment [17] were -2.05 and 0.683 (inactive), respectively.
For `Cc1ccc(S[C@]2(C(=O)NC(C)C)CC(=O)N(C(C)C)[C@@H]2c2ccc(CO)cc2I)cc1`, the composite z-score is 0.41 with Albumin (Bos taurus); -0.0647 in experiment [2]; -0.0686 in [3]; 0.326 in experiment [4]; 1.32 in [5]; 0.366 in experiment [6]. For the same compound, the composite z-score in the experiment on Sam68 (KHDRBS1) was 1.12; in [7] it was -0.598; in [8] it was -0.0097; in [9] it was -0.893; in [10], -0.0049; in experiment [11] it was 1.58. Besides, the composite z-score was 0.351 in experiment [12]; -0.077 in experiment [13]; -0.471 in [14]; -0.18 in the experiment with Lefty1; 0.169 in experiment [16]. In addition, the composite Z-score in experiment [1] was -0.283 (inactive). Also, the z-score in experiment [15] was 1.28; in [17], 1.11 (inactive).
